PubChem BioAssay (NCI)
The panel holds about 79,000 compounds, 15% with a hit somewhere; the sample as a whole holds those more often. Active and inactive are the calls of the source. Cut-off read from the data, not from the text of the source: active = growth inhibition above about 70%; inactive = the rest.

Columns and labels:
[1] = NCI Yeast Anticancer Drug Screen. Data for the rad52 strain (AID 147);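 note: 0% = growth of vehicle-treated control cultures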; details: S. cerevisiae rad52 mutant growth inhibition, active compounds read high
Method in brief: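 DNA repair-defective yeast; compound exposure; growth scored against vehicle controls.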

[2] = NCI Yeast Anticancer Drug Screen. Data for the wt1 strain (AID 149);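 note: 0% = growth of vehicle-treated wt1 cultures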; details: S. cerevisiae wt1 strain (SPY 50644) growth inhibition, active compounds read high
Method in brief: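 The wt1 strain was treated with compounds, and growth was compared with vehicle-treated cultures to give inhibition.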

[3] = NCI Yeast Anticancer Drug Screen. Data for the rad50EPP+ strain (AID 151);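 note: 0% = growth of vehicle-treated control cultures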; details: S. cerevisiae rad50 mutant strain, active compounds read high
Method in brief: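 rad50EPP+ yeast treated with test compounds. Readout: growth vs vehicle control.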

[4] = NCI Yeast Anticancer Drug Screen. Data for the mgt1 strain (AID 153); details: S. cerevisiae mgt1 mutant growth inhibition, active compounds read high
Method in brief: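 Growth inhibition relative to vehicle controls was scored for the mgt1 yeast strain after compound exposure.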

[5] = NCI Yeast Anticancer Drug Screen. Data for the rad50 strain (AID 155);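 note: 0% = growth of vehicle-only cultures of the same strain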; details: S. cerevisiae rad50 strain growth inhibition, active compounds read high
Method in brief: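 Cells are treated with compound, grown, and their growth is then scored against vehicle-only cultures of the same repair-deficient yeast strain.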

[6] = NCI Yeast Anticancer Drug Screen. Data for the mec2-1 strain (AID 157); details: S. cerevisiae mec2-1 strain, active compounds read high
Method in brief: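 Growth inhibition is read against vehicle-treated controls after compound exposure of the mec2-1 yeast strain, which is defective in DNA damage repair or cell cycle control.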

[7] = NCI Yeast Anticancer Drug Screen. Data for the rad14 strain (AID 159);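 note: 0% = growth of vehicle-treated control cultures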; details: S. cerevisiae rad14 strain growth inhibition, active compounds read high
Method in brief: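 Readout: yeast growth inhibition, referenced to vehicle-only cultures. Strain bears a defined alteration in DNA damage repair.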

[8] = NCI Yeast Anticancer Drug Screen. Data for the sgs1 mgt1 strain (AID 161);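 note: 0% = growth of cultures given vehicle only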; details: S. cerevisiae sgs1 mgt1 strain, active compounds read high
Method in brief: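 Compounds are added to genetically altered yeast, and growth is compared with cultures given vehicle alone to give percent inhibition.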

[9] = NCI Yeast Anticancer Drug Screen. Data for the CLN2oe strain (AID 163);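 note: 0% = growth of vehicle-only control cultures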; details: S. cerevisiae CLN2oe strain, active compounds read high
Method in brief: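 Compound-treated yeast; growth vs vehicle ctrl = % inhibition. Genetically altered strain (cell-cycle control).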

[10] = NCI Yeast Anticancer Drug Screen. Data for the cln2 rad14 strain (AID 165);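 note: 0% = growth equal to vehicle treated cultures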; details: S. cerevisiae cln2 rad14 strain, active compounds read high
Method in brief: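 Growth inhibition, relative to vehicle-treated controls, is the read-out. The test organism is a yeast strain with defined genetic alterations, cln2 rad14.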

[11] = NCI Yeast Anticancer Drug Screen. Data for the bub3 strain (AID 167); details: S. cerevisiae bub3 mutant strain, active compounds read high
Method in brief: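 Part of a panel of yeast mutants defective in DNA damage repair or cell cycle regulation. Each strain is grown with compound, and inhibition is calculated relative to solvent-treated cultures.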

[12] = NCI Yeast Anticancer Drug Screen. Data for the wt2 strain (AID 169);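 note: 0% = growth of vehicle-treated yeast cultures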; details: S. cerevisiae wt2 strain growth inhibition, active compounds read high
Method in brief: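 Compound exposure of yeast; growth compared with vehicle controls; inhibition reported.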

[13] = NCI Yeast Anticancer Drug Screen. Data for the mlh1 strain (AID 171);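 note: 0% = growth of vehicle-treated control cultures of the same strain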; details: S. cerevisiae mlh1 strain growth inhibition, active compounds read high
Method in brief: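 Compounds are applied to a genetically altered yeast strain, and its growth is compared with that of vehicle-treated cultures to give percent inhibition.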

[14] = NCI Yeast Anticancer Drug Screen. Data for the sgs1 strain (AID 173);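 note: 0% = growth of vehicle-only control cultures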; details: S. cerevisiae sgs1 mutant, active compounds read high
Method in brief: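 Compounds applied to genetically altered yeast; growth compared with vehicle-treated cultures to give % inhibition.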

[15] = NCI Yeast Anticancer Drug Screen. Data for the mlh1 rad18 strain (AID 175); details: S. cerevisiae mlh1 rad18 strain growth inhibition, active compounds read high
Method in brief: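 Cells of a genetically altered yeast strain, deficient in DNA damage repair, were treated with compound. Their growth was then compared with that of vehicle-treated cultures to give inhibition.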

[16] = NCI Yeast Anticancer Drug Screen. Data for the rad18 strain (AID 177); details: S. cerevisiae rad18 mutant growth inhibition, active compounds read high
Method in brief: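 Compounds are applied to a repair-deficient yeast strain, and growth is compared with that of vehicle-treated cultures to give percent inhibition.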

[17] = at 5.0 µM (retest, dose inferred, filed as 0.5)
[18] = at 50.0 µM (retest, dose inferred, filed as 5.0)

Measured: growth inhibition

CC(C)(CN1CCCCC1)C(=O)CC(SCCS(=O)(=O)O)c1ccccc1 (stereo not drawn)
inactive: [1]; at 1.2 µM 6% | [1]; at 3.7 µM 4% | [1]; at 11.0 µM 25% | [1]; at 33.0 µM 34% | [1]; at 100.0 µM 18% | [2]; at 1.2 µM -63% | [2]; at 3.7 µM 1% | [2]; at 11.0 µM 0% | [2]; at 33.0 µM 4% | [2]; at 100.0 µM 10% | [3]; at 1.2 µM 1% | [3]; at 3.7 µM 0% | [3]; at 11.0 µM -1% | [3]; at 33.0 µM -1% | [3]; at 100.0 µM -5% | [4]; at 1.2 µM 1% | [4]; at 3.7 µM 5% | [4]; at 11.0 µM 6% | [4]; at 33.0 µM 8% | [4]; at 100.0 µM 12% | [5]; at 1.2 µM 1% | [5]; at 3.7 µM 4% | [5]; [17] 10% | [5]; at 11.0 µM 8% | [5]; at 33.0 µM 14% | [5]; [18] 7% | [5]; at 50.0 µM 9.6% | [5]; at 100.0 µM 11% | [6]; at 1.2 µM -1% | [6]; at 3.7 µM -4% | [6]; [17] 11% | [6]; at 11.0 µM 0% | [6]; at 33.0 µM 9% | [6]; [18] -3% | [6]; at 50.0 µM -12.1% | [6]; at 100.0 µM 8% | [7]; at 1.2 µM 3% | [7]; at 3.7 µM 9% | [7]; at 11.0 µM 17% | [7]; at 33.0 µM 31% | [7]; at 100.0 µM 39% | [8]; [17] 17% | [8]; [18] 1% | [8]; at 50.0 µM -2% | [9]; at 1.2 µM -6% | [9]; at 3.7 µM 0% | [9]; at 11.0 µM 8% | [9]; at 33.0 µM 15% | [9]; at 100.0 µM 31% | [10]; [18] 69% | [10]; at 50.0 µM 46.3% | [11]; at 1.2 µM -1% | [11]; at 3.7 µM -6% | [11]; [17] 19% | [11]; at 11.0 µM -1% | [11]; at 33.0 µM 5% | [11]; [18] 32% | [11]; at 50.0 µM 12.1% | [11]; at 100.0 µM 13% | [12]; at 1.2 µM 0% | [12]; at 3.7 µM 2% | [12]; at 11.0 µM 5% | [12]; at 33.0 µM 11% | [12]; at 100.0 µM 15% | [13]; at 1.2 µM 0% | [13]; at 3.7 µM 2% | [13]; at 11.0 µM 3% | [13]; at 33.0 µM 6% | [13]; at 100.0 µM 13% | [14]; at 1.2 µM 3% | [14]; at 3.7 µM 6% | [14]; at 11.0 µM 7% | [14]; at 33.0 µM 19% | [14]; at 100.0 µM 22% | [15]; [17] 17% | [15]; [18] -1% | [15]; at 50.0 µM 5.05% | [16]; at 1.2 µM 10% | [16]; at 3.7 µM 11% | [16]; at 11.0 µM 16% | [16]; at 33.0 µM 26% | [16]; at 100.0 µM 37%
active: [10]; [17] 72%
